Experimental data reported in the supplement of paper PMC11417369.
± gives the standard deviation of the averaged measurements. Over roughly 25,000 sequences, “ln(normalized median fluorescence intensity)” has its median near 7.9; the highest 2% begin near 11. Many of the other results were omitted from the sample, so the highest values are more common in it than they were.

tested on: PfAP2-I AP2 domain 3 (GST-tagged); experiment: gcPBM binding intensity (ln(normalized median fluorescence intensity)); higher = stronger DNA binding
Summary of the method: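 An Agilent 4 × 180k array carrying primer-extended double-stranded 36-bp intergenic genomic probes and negative controls received GST-tagged P. falciparum DNA-binding domains expressed in E. coli, about 25 μg on average, for 1 h. The binding buffer contained 1× PBS, 1% milk, 0.2 mg/ml BSA, 0.5% salmon testes DNA and 0.03% Triton X-100. Binding intensity is the top Masliner-normalised natural-log median intensity across replicate spots of either probe orientation, read after Alexa488 anti-GST antibody staining and a 488 nm scan.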

Row | Sequence | gcPBM binding intensity (ln)
1 | AATTTATATAATTTTGTGCACAATATTCATGTATAT | 11 ± 0.14
2 | TTGTGTGAGCAAGTAGTGCATAATATAAATAAAAAA [GTGCAC_site9802] | 11.2 ± 0.54
3 | AGGAAAATTTTATTTGCACACATTATTACGTCTAAA [CACACA_site2337] | 9.9 ± 0.4
4 | TTTTGTAAAAAGAAAAATTAGAATATATCGTATATA [XGTACX_negctrl_site617] | 7.19 ± 0.45
5 | GCACAAATATATATATATATATATATATATATATAT [GTGCAC_negctrl_site661] | 9.07 ± 0.54
6 | AATAATAATATATGTAGTACACATTTCCATTATGTT [XGTACX_site3708] | 7.75 ± 0.27
7 | TTTTGTTTATGTGTGCATTATATTATATTTTTTATT [TGCATGCA_negctrl_site146] | 10.9 ± 0.45
8 | TGTGTGTGTTCATGGGTGCTTTAATACTATTATAGG [GTGCAC_site9465] | 11 ± 0.61
9 | TTTATTTGTAACGGTTGTACTTGTATATCATTATGA [XGTACX_site4281] | 7.72 ± 0.4
10 | TGGTTATTTATCTTTATTATAAATATTTACAAATAA [CACACA_negctrl_site1773] | 7.61 ± 0.38
11 | TTGTAATTTATTCAAACACACAATTTGGACCTTTTT [CACACA_site1063] | 7.45 ± 0.51
12 | ATTTTTTCTAATGGGTGTACTGAAACGTATTTTATT [XGTACX_site6573] | 8.16 ± 0.58
13 | TAATAATTATTGCACGCACACAAAAACCTATAGATT [CACACA_site2931] | 11 ± 0.67
14 | ATTAATTAAAATAGTTGTACAATCAAAAAAACAAAA [XGTACX_site7660] | 8.15 ± 0.64
15 | CATATGCATACTATACGTACATATGTATATAATATA [XGTACX_site7738] | 8.03 ± 0.42
16 | TACAGAAATTTATATATATATATATATATATATATA [XGTACX_negctrl_site209] | 9.39 ± 0.54
17 | ATAAATTCATATATGAGTACTAAAAATATCTTTTTC [XGTACX_site5541] | 7.61 ± 0.45
18 | AAAAAAATAAGGTGCACACAAAAAAAAAAAAAAAAA [CACACA_site812] | 10.9 ± 0.71
19 | AAAGCACCCAGGCACACACACAAAGGAAAAGAAAAA [CACACA_site232] | 7.95 ± 0.49
20 | GAGTGAAATATGCAAACACACACGAGAAAAATGTAT [CACACA_site3196] | 8.09 ± 0.85
21 | TTTCACCATATAAACGTGCACACTACAAAAATATAT [CACACA_site2547] | 11.1 ± 0.35
22 | TTTTCTATTTAATTGGTGCACTGATATATACACATA [GTGCAC_site9533] | 11.3 ± 0.54
23 | CTTGAAAAAATAAAAACACACAATGTGTTTTTGAAT [CACACA_site3283] | 7.42 ± 0.68

Row | Sequence | gcPBM binding intensity (ln)
24 | TATATATTATATAAGAGTACATATAATTATAGTTTT [XGTACX_site5039] | 7.71 ± 0.52
25 | ATATATTTTTTAAACACACACATAAATATTTGTGTA [CACACA_site2879] | 7.84 ± 0.49
26 | ATAAAAATGGATGAATATAAAAAAAAAAAAATATAT [CACACA_negctrl_site182] | 7.74 ± 0.59
27 | AAAATCTAATATAATGCACACATAAAAAAAAAATCA [CACACA_site8871] | 11 ± 0.68
28 | ACACATAATATAAAGGTGCTATATTGTATTCATTTT [GTGCAC_site9457] | 10.1 ± 0.2
29 | TGTTATATAATTTAGCGTACAGGTTATAGGACGGAT [XGTACX_site8823] | 8.5 ± 0.35
30 | ATTATTTTATAATTCACACATAAATAAAAAAAAAAT [CACACA_site5290] | 7.76 ± 0.32
31 | AATATTTTTCAATTTCATGTGCATTCATTGAAGTTA [CACACA_negctrl_site1232] | 8.76 ± 0.37
32 | TCAGATCCATAGAAGGTGCAAATAACAAAAATACAA [GTGCAC_site9610] | 11 ± 0.43
33 | AATATAAACCCAAACACACACATATATATATATATA [CACACA_site268] | 9.4 ± 0.37
34 | ATTTCCCCAACGTGGGTGCATATATTTATGTGTGAA [GTGCAC_site9439] | 10.9 ± 0.82
35 | CATATTCCCCCCCACACACACACACGCATACATACC [CACACA_site7148] | 10.8 ± 0.33
36 | TTTTTTTTTAATATTTGTACACAACATGAAACATTT [XGTACX_site473] | 8.16 ± 0.53
37 | GTATATAATATTAGTGCACACACAAAAATGTACTAA [CACACA_site8112] | 11.4 ± 0.55
38 | TGTGAAAATTATGGGGCATGCAATACTTTAAAAATA [TGCATGCA_site653] | 7.98 ± 0.72
39 | ATATATATATTATATGCACACTAATAAGACTATTTA [CACACA_site5880] | 9.66 ± 0.11
40 | AAATATTACATTTGTTAAATAATATGTTATACATAA [XGTACX_negctrl_site484] | 7.32 ± 0.54
41 | GTTTATGTATTATTATGTACGTATCATAATATATAT [XGTACX_site2385] | 8.28 ± 0.38
42 | GAAAGAAGCATAAATGTACACACATATTTATATATT [CACACA_site8368] | 7.74 ± 0.4
43 | ATGTTATAAGATTTATGTACACACATATACACACCT [XGTACX_site1316] | 8.35 ± 0.21
44 | TGTTTTATTTTTTTTGTGCACATACCTTTAGCATCA [GTGCAC_site9812] | 10.64 ± 0.064
45 | TAAGAAATAAATAGTACACACATAGACACCCACCCA [CACACA_site8429] | 8.65 ± 0.54
46 | ACAAAAAAATAAGGTGCACACAAAAAAAAAAAAAAA [CACACA_site8171] | 10.7 ± 0.76

Row | Sequence | gcPBM binding intensity (ln)
47 | TTTTCTTAAAAAATCAAACACACATATATATATACA [CACACA_site2297] | 7.6 ± 0.51
48 | TTAACATACACTCTAGTGCATATATATAACAAAATA [GTGCAC_site9724] | 10 ± 0.17
49 | TTATGTTCTTTAAAACCACACACCCCCCAACCCCCC [CACACA_site8742] | 10.9 ± 0.44
50 | TTTTTTTTTTTTGAAACATGCATTGTTTTATTCTTA [TGCATGCA_site15] | 7.99 ± 0.85
51 | ATATGCACTTTTTGCACACGTATGAATAACAAAATA [CACACA_site1810] | 10 ± 0.25
52 | TATCAAAATAAATGCACACAAATTGCACATATCTAT [CACACA_site1097] | 10.3 ± 0.11
53 | ATCTATGATATATACACACACATGTATAAATAAATA [CACACA_site7012] | 7.75 ± 0.47
54 | TTGTGTAAATGTTAAGTGCATTTGGTAAAATATAAA [GTGCAC_site9699] | 9.51 ± 0.11
55 | GTTGAAATAAAATTAGTGCATATATAAATATATATA | 10.2 ± 0.17
56 | GAATGTAAATATTAAAGTACACAGAATATATCTTCA [XGTACX_site8149] | 7.79 ± 0.16
57 | TAAATATATATCATCACACACACATACATAAATATA [CACACA_site183] | 7.72 ± 0.47
58 | TATTACAAATATGGCACACATATATATATATATATT [CACACA_site3268] | 8.69 ± 0.2
59 | TTATACCTATATTTAACACACATTTGATAAAGTGCC [CACACA_site6732] | 7.76 ± 0.61
60 | ATATGTACGCAAGGTGCACACTGGTGCATTAAAAAA [CACACA_site1801] | 12.1 ± 0.21
61 | TTTTTTTTATGTATCACACATAATTTTTTATTATGA [CACACA_site5534] | 7.63 ± 0.68
62 | TATTGGATCACACAAAAATGTATAAATAAATAGAAA [TGCATGCA_negctrl_site490] | 7.7 ± 0.61
63 | ATAATATTTTAATGCACACACACAAAAAAAAAAAAA [CACACA_site2891] | 11.2 ± 0.61
64 | TCACTTTTATAATATAATATTCTATATCTTATTTTT [GTGCAC_negctrl_site717] | 7.47 ± 0.47
65 | AACATGTTAAAATAAACACACAGCTAAGGTTTTTTT [CACACA_site157] | 7.4 ± 0.69
66 | TATAAATATCTGAATTGTACAGGTGAAAAAAAAAAT [XGTACX_site1867] | 8.04 ± 0.62
67 | TTTCTTTTTTTTTGAAGTACATAAAAATATAAAAAA [XGTACX_site311] | 8.03 ± 0.085
68 | TATTATAATATTTATACACACATAATTTTGATAAAT [CACACA_site583] | 7.68 ± 0.4
69 | TATTAATGATAAGAATATTTTATATGATACATGCAT [CACACA_negctrl_site923] | 7.46 ± 0.68

Row | Sequence | gcPBM binding intensity (ln)
70 | ATTAGTATAATGTAACTTAGTTAATAGTGCTAATAT [CACACA_negctrl_site764] | 9.54 ± 0.4
71 | TAAATGAGAAGGACTGCACACTAAAATGGAAGGAGA [CACACA_site8449] | 8.23 ± 0.71
72 | GAAAAATTAAAAATAACACACACATATATATATTTA [CACACA_site8896] | 7.56 ± 0.4
73 | TATACGGACTCTAAGTGTACTTAAAATAATTCAAAC [XGTACX_site3606] | 7.75 ± 0.53
74 | GTATAATATTTTAATGCACACACACTAATAAAAAAA [CACACA_site8939] | 11.1 ± 0.76
75 | ACTTATTGTGGTTTTGCATGTAGCATTTTTACATAC [TGCATGCA_site247] | 8.62 ± 0.91
76 | TAAAAAATAAAATACACACACATATTTATATTTATA [CACACA_site6737] | 7.41 ± 0.4
77 | GTTTATTGATTTATTTGTACTTATATATATATTTCA [XGTACX_site5098] | 8.07 ± 0.63
78 | TTTGTGTATATAACAGTGCAATATTATAAATATAAA [GTGCAC_site9750] | 10.5 ± 0.51
79 | AAAAATATATAACAAAGTACATATATATTTAGTAAT [XGTACX_site8791] | 7.43 ± 0.4
80 | AAAAATGAATTATTTTGTACATATATATATATATAT [XGTACX_site3410] | 9.48 ± 0.54
81 | GATATAGATATTAATTGTACATATTATTTATTGTTA [XGTACX_site846] | 7.62 ± 0.36
82 | ATATATATTATCATTGTGCACTTATTTATATACCTT | 11.1 ± 0.15
83 | TGAAAATATATAACGCGTACAAAAAGGAAATACAAT [XGTACX_site3534] | 8.38 ± 0.64
84 | TTTCATATTTTGTCCTGTTTTTTTTTTTTTTTTCTT [CACACA_negctrl_site993] | 7.53 ± 0.59
85 | AAAATTAAAATACGTACACACCTTATCTTTTTGGCT [CACACA_site4311] | 8.21 ± 0.19
86 | CTTATTTTGTTATAAGTGCATTTTTTAAAATTTCTT | 9.05 ± 0.42
87 | TTTATTTGTGCATATACACACTTAAATATGTTTATT [CACACA_site7772] | 9.405 ± 0.035
88 | GAAATAATTTCATATACACACATATACATACATACA [CACACA_site1358] | 8.44 ± 0.72
89 | CTTAATAAGAATAAATGTACAAGGGATAAAAAATTT [XGTACX_site3213] | 8.02 ± 0.73
